In the supplement of paper PMC7156485:
± gives the standard deviation of the averaged measurements.

What was measured:
Details in all cases: concentration: 10 µM; 24 h
HCC1569 [1] = test: cell number relative to DMSO (% of DMSO); higher = more cells (less growth inhibition / toxicity)
Summary of the method: (§1)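 After 24 h at 37 °C with compounds at 10 µM, in triplicate, HCC1569 and TDF cells were fixed with 3.7% formaldehyde. Immunostaining used a rabbit anti-H1.0 antibody and an AlexaFluor 647 secondary, with DAPI, and six fields per well were imaged at ×10. H1.0 nuclear intensity or cell number is presented as percent of the plate control, from the median of replicates, with HCC1569 values smoothed for positional effects.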

TDF [2] = test: as above
Summary of the method: as §1

TDF [3] = test: H1.0 immunofluorescence intensity relative to DMSO (% of DMSO); higher = stronger H1.0 induction, active = 120 or more
Summary of the method: as §1

HCC1569 [4] = test: H1.0 immunofluorescence intensity relative to DMSO (% of DMSO); higher = stronger H1.0 induction, active = 140 or more
Summary of the method: as §1
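For H1.0 immunofluorescence intensity relative to DMSO in this document: TDF is a line of transformed human dermal fibroblasts of mesenchymal origin.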
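For cell number relative to DMSO in this document: TDF denotes transformed human dermal fibroblasts of mesenchymal origin.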

SMILES	cell number (HCC1569 [1])	cell number (TDF [2])	H1.0 immunofluorescence intensity (TDF [3])	H1.0 immunofluorescence intensity (HCC1569 [4])
NC(=O)c1noc([C@H](CCCC2CCCCC2)CC(=O)NO)n1	73.8	95.6	99.6 (inactive)	109 (inactive)
N#CCCc1ccc2c(c1)-c1[nH]c3ccc([N+](=O)[O-])cc3c1CC(=O)N2 [Alsterpaullone,                   2-Cyanoethyl]	63.2	32.7	112 (inactive)	113 (inactive)
CC1OC(OC2C(O)CC(OC3C(O)CC(OC4CCC5(C)C(CCC6C5CCC5(C)C(C7=CC(=O)OC7)CCC65O)C4)OC3C)OC2C)CC(O)C1O (stereo not drawn) [Digitoxin]	58.4	48.4	127 (active)	121 (inactive)
CCOc1nc2cccc(C(=O)O)c2n1Cc1ccc(-c2ccccc2-c2nn[nH]n2)cc1 [Candesartan]	104	97.2	99.8 (inactive)	99.7 (inactive)
Cn1c(=O)c2[nH]cnc2n(C)c1=O [Theophylline]	100	95.5	97 (inactive)	103 (inactive)
C=CC1CN2CCC1CC2C(O)c1ccnc2ccc(OC)cc12.C=CC1CN2CCC1CC2C(O)c1ccnc2ccc(OC)cc12.O=S(=O)(O)O (stereo not drawn) [Quinidine sulfate]	99	99.9	95.4 (inactive)	112 (inactive)
CCCCCCCCC=CCCCCCCCC(=O)NCCc1ccc(O)c(O)c1 [Oleoyl dopamine]	98.1	88.4	103 (inactive)	118 (inactive)
Cc1cc(N)c2ccccc2[n+]1CCCCCCCCCCCCCC[n+]1c(C)cc(N)c2ccccc21.[I-].[I-] [Dequalinium analog, C-14 linker]	101	102	95.7 (inactive)	100 (inactive)
Cc1nc2n(c(=O)c1CCN1CCC(c3noc4cc(F)ccc34)CC1)CCCC2 [Risperidone]	100 ± 3	99.6 ± 4	93.1 (inactive)	107 (inactive)
Cl.Cl.NCCSSCCN [Cystamine dihydrochloride]	97.5	107	93.4 (inactive)	101 (inactive)
CNC(=O)C1OC(n2cnc3c(NCc4cccc(I)c4)ncnc32)C(O)C1O (stereo not drawn)	102	114	87.4 (inactive)	82.1 (inactive)
COc1ccccc1N1CCN(CCN(C(=O)C2CCCCC2)c2ccccn2)CC1.O=C(O)C=CC(=O)O	104	102	101 (inactive)	100 (inactive)
CC12CCC(=O)C=C1CCC1C2C(O)CC2(C)C1CCC2(O)C(=O)CO (stereo not drawn) [Hydrocortisone]	98.68 ± 0.34	102 ± 9.9	86.3 (inactive)	105 (inactive)
CCCCCCCCCCC1=C(C)C(=O)C(OC)=C(OC)C1=O [Decylubiquinone]	101	89.2	94.8 (inactive)	91.8 (inactive)
OCC1OC(n2cnc3c(NCCc4ccccc4)ncnc32)C(O)C1O (stereo not drawn) [N6-2-Phenylethyladenosine]	99.4	113	87.8 (inactive)	101 (inactive)
CNC1(C)C2CCC(C2)C1(C)C (stereo not drawn) [Mecamylamine]	101	106	83.3 (inactive)	107 (inactive)
O=C(NC(CO)C(O)c1ccc([N+](=O)[O-])cc1)C(Cl)Cl (stereo not drawn) [Chloramphenicol]	100	92.2	93.1 (inactive)	112 (inactive)
Cl.Cl.OCCN1CCN(CCCN2c3ccccc3Sc3ccc(C(F)(F)F)cc32)CC1 [Fluphenazine dihydrochloride]	92.5	96.3	118 (inactive)	133 (inactive)
NS(=O)(=O)Cc1noc2ccccc12 [Zonisamide]	101	94.5	96 (inactive)	90.5 (inactive)
Br.CN=c1nc(-c2ccccc2)n(-c2ccccc2)s1	97.5	107	90.9 (inactive)	111 (inactive)
O=c1cc(-c2ccccc2)oc2cc(O)ccc12 [7-Hydroxyflavone]	103	104	96.8 (inactive)	88.8 (inactive)
Nc1c(C(=O)O)c2nc3c(C(=O)O)cccc3oc-2cc1=O [2-amino-3-oxo-3H-phenoxazine-1,9-dicarboxylic acid]	92	88.1	110 (inactive)	101 (inactive)
c1ccc(CNc2nc(NCc3ccccc3)c3ccccc3n2)cc1 [N~2~,N~4~-dibenzyl-2,4-quinazolinediamine]	33.7	39	156 (active)	88.7 (inactive)
CCCCCCCCCCCCCCSCC(=O)O [Tetradecylthioacetic acid]	104	107	85.8 (inactive)	102 (inactive)

SMILES	cell number (HCC1569 [1])	cell number (TDF [2])	H1.0 immunofluorescence intensity (TDF [3])	H1.0 immunofluorescence intensity (HCC1569 [4])
CC(C)C(CO)Nc1nc(Nc2cc(N)cc(Cl)c2)c2ncn(C(C)C)c2n1 (stereo not drawn)	60.6	45.9	111 (inactive)	177 (active)
Cc1ccc(S(=O)(=O)NC(=O)NN2CCCCCC2)cc1 [Tolazamide]	101.3 ± 0.45	111.1 ± 0.38	93.2 (inactive)	102 (inactive)
Cl.O=C(NCCCCN1CCN(c2cccc(Cl)c2Cl)CC1)c1ccc2c(c1)Cc1ccccc1-2	93.5	98.2	96.4 (inactive)	116 (inactive)
Cl.c1ccc(C2CN3CCSC3=N2)cc1 (single isomer, unassigned; (-)) [(-)-Tetramisole hydrochloride]	108	97.3	92.4 (inactive)	98.7 (inactive)
O=C1NCCc2[nH]c(-c3ccncc3)cc21 [Cdc7/Cdk9 Inhibitor]	58.9	35.3	111 (inactive)	115 (inactive)
COC1CC(OC2C(C)C(=O)OC(C)C(C)C(OC(C)=O)C(C)C(=O)C3(CO3)CC(C)C(OC3OC(C)CC(N(C)C)C3OC(C)=O)C2C)OC(C)C1OC(C)=O (stereo not drawn) [Troleandomycin]	102 ± 2.6	108.1 ± 0.42	97.2 (inactive)	94.6 (inactive)
O=C(O)c1ccccc1C(=O)Nc1ccc(-c2ccccc2)cc1 [2-[([1,1'-biphenyl]-4-ylamino)carbonyl]benzoic acid]	104	99.9	98.7 (inactive)	95.6 (inactive)
Oc1cc(O)c2c(c1)OC(c1ccc(O)c(O)c1)C(O)C2 (single isomer, unassigned; (-)) [(-)-Epicatechin]	102	106	100 (inactive)	89.2 (inactive)
CCCCS(=N)(=O)CCC(N)C(=O)O (racemic) [DL-Buthionine-[S,R]-sulfoximine]	102	102	97.8 (inactive)	99.9 (inactive)
OCc1cc(C(O)CNCCCCCCOCCCCc2ccccc2)ccc1O (stereo not drawn) [Salmeterol]	90.4	100	110 (inactive)	132 (inactive)
COc1cc(O)c(C(=O)C=Cc2ccccc2)c(OC)c1 [Flavokawain B]	75.4	81.6	93.6 (inactive)	124 (inactive)
O=C1NC(=O)C(=Cc2ccc3nccnc3c2)S1 [PI 3-Kg Inhibitor]	103	110	87.2 (inactive)	114 (inactive)
Clc1ccc(CON=C(Cn2ccnc2)c2ccc(Cl)cc2Cl)c(Cl)c1 [Oxiconazole]	99.8	101	98.4 (inactive)	113 (inactive)
CCCCCCCCC=CCCCCCCCC(=O)OCC(CO)OC(=O)CCCCCCCC=CCCCCCCCC (stereo not drawn) [1,2-Dioleoyl-glycerol (18:1)]	100	104	95.2 (inactive)	101 (inactive)
C#CCN1C(C)=C(C(=O)OC)C(c2cccc([N+](=O)[O-])c2)C(C(=O)OCC)=C1C (stereo not drawn)	97.2	107	89.2 (inactive)	103 (inactive)
COc1cc(C=Cc2ccccc2)oc(=O)c1 [5,6-Dehydrokawain]	104	97.5	99 (inactive)	92.6 (inactive)
CC(C)(C)c1ccc(C(O)CCCN2CCC(C(O)(c3ccccc3)c3ccccc3)CC2)cc1 (stereo not drawn) [Terfenadine]	92.7 ± 3.6	97.9 ± 12	107 (inactive)	126 (inactive)
CN(C)CCC(c1ccc(Cl)cc1)c1ccccn1.O=C(O)C=CC(=O)O (single isomer, unassigned; (+)) [(+)-Chlorpheniramine maleate]	104	104	99.2 (inactive)	88.5 (inactive)
CCCCCCCCCCCCCC(=O)NC(C)C(O)c1ccccc1 [D-erythro MAPP]	104	99.8	100 (inactive)	94.7 (inactive)
C=CC[N+]1(C2CC3C4CCC5CC(O)C(N6CCOCC6)CC5(C)C4CCC3(C)C2OC(C)=O)CCCC1.[Br-] (stereo not drawn) [Rocuronium bromide]	107	104	99.6 (inactive)	99.4 (inactive)
CCOC(=O)C1=C(C)NC(C)=C(C(=O)OC)C1c1cccc(Cl)c1Cl (stereo not drawn) [Felodipine]	102 ± 2.2	117.1 ± 0.85	86.3 (inactive)	97.5 (inactive)
C#CCN(C)Cc1ccccc1.Cl [Pargyline hydrochloride]	114	105	91.7 (inactive)	101 (inactive)
CON=C(C(=O)NC1C(=O)N2C(C(=O)[O-])=C(CSc3nc(=O)c([O-])nn3C)CSC12)c1csc(N)n1.[Na+].[Na+] (stereo not drawn) [Ceftriaxone sodium]	101	99.8	99.3 (inactive)	94 (inactive)
